Data: PubChem BioAssay AID1578 (Sanford-Burnham Center for Chemical Genomics, 2009)
Hit rate of the full screen: of about 290,000 compounds, about 3,000 (1%) were called active. Cut-off read from the data, not from the text of the source: active = inhibition mostly above about 36% (no sharp cut-off); inactive = mostly below about 34%. For the sample, actives were picked, then their nearest neighbours and some compounds at random.

test: NOD1 signaling inhibitors, primary screen, cell-based, luminescence, uHTS (AID 1578); conditions: NOD1-driven NF-kB luciferase reporter cells, at 4 µM, stronger effect = higher value;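 note: HEK-293T reporter cells stimulated with the NOD1 agonist gamma-tri-DAP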

inhibition, active:
Cc1cccc(NC(=O)Nc2ccc(C#N)cc2)n1 62.7%, CN(Cc1cccs1)c1ncnc2sccc12 46.8%, c1cc2c(cc1C1=NNC(=NC3CC3)SC1)OCCO2 96.6%, S=C(N/N=C/c1ccc(Cl)cc1)N1CCOCC1 63.9%, COCCn1c(C)cc(C2=NNC(=Nc3ccccc3F)SC2)c1C 65.1%, N=c1ccn(Cc2ccc(Cl)c(Cl)c2)cc1 79.2%, CCOC(=O)CSc1cccc2cccnc12 85.4%, O=C(CCl)Nc1cc2[nH]c(=O)[nH]c2cc1Br 72.1%, O=C(NNC(=O)C12CC3CC(CC(C3)C1)C2)c1ccccn1 102%, O=C(Nc1cccc([N+](=O)[O-])c1)C12CC3CC(C1)CC(n1cnc([N+](=O)[O-])n1)(C3)C2 92.1%, O=C(/C(N=Nc1cccc(C(F)(F)F)c1)=C(/O)c1cccs1)C(F)(F)F 58.5%, CN(C)CCNC(=O)/C(=C/c1ccc(-c2cccc(Cl)c2)o1)NC(=O)c1ccccc1 112%, CCOC(=O)c1c(CSc2ccccc2)oc2ccc(O)cc12 98.6%, COc1ccc(-c2csc3nc(-c4cccnc4)nc(Cl)c23)cc1OC 73.4%, Cc1ccc(N(CCC#N)C(=O)CCl)cc1C 97.7%, COc1cccc2c1C(=O)c1c(O)c3c(c(O)c1C2=O)C[C@@](O)(C(C)=O)C[C@@H]3O[C@H]1C[C@H](N)[C@H](O)[C@H](C)O1 108%, CS(=O)(=O)c1nc(-c2ccc(F)cc2)cc(C(F)(F)F)n1 103%

inhibition, inactive:
CCOC(=O)CNC(=O)CSc1nnc(NC(=O)c2ccc3c(c2)OCO3)s1 -31.4%, Cc1ccc(NC(=O)CN2CCN(C(=O)C3CCCO3)CC2)c(C)c1 (centres undefined) -8.7%, Cc1ccccc1-c1nc(CS(=O)CC(=O)NC(C)CCc2ccccc2)c(C)o1 (centres undefined) 19.2%, CCCCOc1ccccc1/C=N/NC(=O)CC#N -26.1%, CCC(C(=O)NC1CC(C)(C)NC(C)(C)C1)c1ccccc1 (centres undefined) -18.7%, O=C(CS(=O)c1ccc(C(F)(F)F)cc1[N+](=O)[O-])Oc1ccc(Cl)cc1 (centres undefined) 15.4%, O=C(COc1ccccc1)Nc1ccc2[nH]ncc2c1 -11.3%, CCOc1ccc(N2C(=O)CC(NCCNc3ccc(C(=O)c4cccs4)cc3)C2=O)cc1 (centres undefined) -13.5%, Cc1c(C(=O)N2CCCC2)sc(NC(=O)c2ccccc2)c1C#N -9.5%, O=C(Nc1nc(-c2nc3ccccc3s2)cs1)c1ccc(S(=O)(=O)N2CCOCC2)cc1 47.5%, O=C(NCc1ccccc1)c1ccc2nccnc2c1 2%, CCn1c2ccccc2c2cc(/C=N/NC(=O)c3ccc(O)cc3)ccc21 32.8%, Cc1cc(C2=NNC(=NC3CCCCC3)SC2)c(C)n1-c1c(C)n(C)n(-c2ccccc2)c1=O 2.7%, CCN(CC)S(=O)(=O)c1ccc2c(c1)[nH]c(=S)n2CC -41.3%, CSc1ccc(/C=N/NC(=O)CNc2ccc3ccccc3c2)cc1 -16.8%, Cc1cc(C)c(C2C(C#N)=C(N)Oc3n[nH]c(C)c32)cc1CN1CCOCC1 (centres undefined) -16%, Cc1ccc(/C=C2/Sc3ccccc3N(CC(=O)NCC3CCCO3)C2=O)cc1 (centres undefined) -4.1%, CC(=O)Nc1ccc(C(=O)OCC(=O)Nc2c(F)cccc2F)cc1 -4.7%, COc1cc(NC(=O)CC(C)n2ccnc2)cc(OC)c1 (centres undefined) -0.2%, Cc1cc(Cl)cc(C)c1OCCNCc1ccccc1 -43.1%, CSCc1cc(N2CCOCC2)nc(SCc2ccc(Cl)c(Cl)c2)n1 -11.4%, O=C(/C=C/c1ccc(OCCCF)cc1)Nc1ccnc(-c2cccnc2)n1 8.2%, C=CCn1cc(C(C)=O)c(=O)[nH]c1=O -20.3%, Cc1cc(C)nc(Nc2cccc(Cl)c2)n1 -14.1%, Cc1csc(CNC(=O)c2ccc(OC3CCN(CCc4ccccc4)CC3)cc2)n1 -16.3%, O=C(Nc1ccccn1)N1CCOCC1 -28.5%, COc1ccc(C(=O)c2coc3ccc(O)c(CN4CCCCC4)c23)cc1 9.4%, CC(=O)c1ccc(NC(=O)C2CCCN(C(=O)c3ccc(Cl)cc3)C2)cc1 (centres undefined) -22.6%, COCCN1CCn2c(nc3cc(NC(=O)c4cccs4)ccc32)C1 -28.2%, CCS(=O)(=O)N1CCN(c2ncnc3sc(C)c(C)c23)CC1 -20%, CN(C(=O)n1cnc2ccccc21)c1ccccc1 -29.2%, CCN(CC)S(=O)(=O)c1cccc(C(=O)N/N=C/c2ccc(N3CCOCC3)cc2)c1 -29.1%, Cc1ccc(S[C@@H](CCN2CC[C@H](O)CCC2=O)c2ccccc2)cc1 -12.3%, CN(C)CCNC(=O)/C(=C/c1ccc(-c2ccc(Cl)cc2)o1)NC(=O)c1ccccc1 -19.3%, O=C(NCC1CCCO1)c1ccc(/C=N/O)nc1 (centres undefined) -26.9%, O=C1c2ccccc2C(=O)C1c1ccccn1 -8.4%, CC(=O)n1cc([C@@H]2C=C(C(=O)NCc3ccccc3)O[C@H](OCc3ccc(CO)cc3)C2)c2ccccc21 -7.1%, Cc1ccc2nc(NC(=O)COC(=O)c3ccccn3)sc2c1 -22%, COc1ccc(C(=O)NCc2ccc(-c3nc4ccccc4s3)cc2)cc1OC -86.1%, CCOc1cc(/C=C2/C(=O)ON=C2C)cc(Br)c1O 25.8%, CC(NS(=O)(=O)c1ccc(Br)cc1)c1ccccc1 (centres undefined) -16.8%, COc1cccc(Nc2c(Nc3cccc(OC)c3)c(=O)c2=O)c1 -10.3%, Cn1nc([N+](=O)[O-])c(C(C#N)c2ccccn2)c(Cl)c1=O (centres undefined) -21.4%, CCOc1ccc(C(=O)NCC(=O)OCC(=O)N2C(C)CCCC2C)cc1 (centres undefined) -9.2%, CCOc1cc(C2Nc3ccccc3NC3=C2C(=O)CC(C)(C)C3)ccc1O (centres undefined) -14.4%, COc1cc2ncnc(NCc3cc(F)ccc3F)c2cc1OC 0.3%, Cc1cccc(Cn2c(C)nc3c(N)c(C)c(C)cc32)c1 -13.6%, CCOC(=O)N1CCN(C(=S)Nc2ccc3nc(N4CCN(CC)CC4)cc(C)c3c2)CC1 -21%, Fc1ccc(NC(=S)Nc2cccnc2)cc1Cl -27%, COC(=O)c1sc(SC)c(S(=O)(=O)C(C)C)c1N/N=C(\C#N)C(=O)c1ccccc1 -8.9%, CCN(C(=O)COC(=O)/C=C/c1cccc(Br)c1)C1CCS(=O)(=O)C1 (centres undefined) -18.9%, CCn1c(=O)n(CC)c2cc(N3CCCC3)c(NC(=O)c3c(F)cccc3F)cc21 -5.8%, Cc1c(C#N)c(NC(=O)C(C)C)n(Cc2ccccc2)c1C -2.8%, COc1ccccc1C(=O)N/C(=C\c1cn(S(=O)(=O)N(C)C)c2ccccc12)C(=O)NCCN1CCOCC1 -15%, CCCn1c(/C=C/c2ccccc2)nc2ccccc21 -41.4%, O=C(O)c1ccc(C(=O)C(=O)c2ccccc2)cc1 -2.3%, Cn1c(-c2ccccc2)cnc1SCC(N)=O 0.4%, Cc1ccc(/C=C2/SC(=Nc3ccc(F)cc3)NC2=O)s1 -8.8%, COc1ccc(/C(C)=N/NC(=O)c2sccc2-n2cccc2)cc1 -58.2%, CN(C1=C(NC(=O)c2ccccc2)C(=O)c2ccccc2C1=O)C1CCS(=O)(=O)C1 (centres undefined) -26.1%, Cn1c(-c2csc(-c3ccccc3)n2)n[nH]c1=S -29.3%, O=C(COC(=O)CNS(=O)(=O)c1ccccc1)Nc1ccc(Cl)cn1 -21%, COCCn1c(SCC(=O)Nc2ccccc2C(F)(F)F)nc2ccccc2c1=O -11.7%, Cc1c(O)c2cccnc2[nH]c1=O -21.9%, COc1ccc(N=Cc2cccc(C)c2O)cc1Cl -10%, O=C(Cc1ccccc1)NC(=S)Nc1ccc2oc(-c3ccccc3F)nc2c1 -99.4%, COCCCNCCCCOc1cccc(Br)c1 -2.3%, O=c1[nH]c(/C(Cl)=C/c2c(F)cccc2Cl)nc2cc(Cl)ccc12 25.9%, CN(C(=O)COc1ccc(Cl)cc1)c1nnc(C23CC4CC(CC(C4)C2)C3)s1 4.5%, Cc1ccccc1C(=O)Nc1ccccc1 -15.4%, O=C(O)C1Nc2c(cccc2C(F)(F)F)C2C=CCC12 (centres undefined) -8.8%, Cc1cc(-n2c(C)cc(C(=O)CSc3nc(N)cc(=O)[nH]3)c2C)no1 9.7%, CN(Cc1ccccc1)C(=O)c1cc(=O)[nH]c2ccccc12 6.3%, Cc1cc(Br)c(NC(=O)CCl)c(Br)c1 42.9%, Cc1ccc(C(=O)NC2CC3CCC(C2)N3Cc2ccco2)cc1 (centres undefined) -13.6%, CN(C)C(=O)CSc1cccc2cccnc12 85.5%, CN(C(=S)NC(=O)Cc1ccccc1)c1ccccc1 -27.4%, COc1ccc(Nc2nc(-c3ccc(OC)cc3)cs2)cc1 -34.6%, Cc1cc(NC(=O)CSc2nc(Cc3ccc(O)cc3)c(C)[nH]2)no1 29.2%, Cn1nc(-c2ccccc2)c2cc(C(=O)O)sc21 -19.4%, CC(=O)Nc1ccc(NC(=O)c2cc(=O)c3cc(C)c(C)cc3o2)cc1 -7.3%, O=C(c1noc2c1CCc1ccccc1-2)N1CCc2ccccc2C1 -25%
